Results on five compounds are retold here after PubChem BioAssay (NCI).

Values joined by “and” are separate entries in the source; they are usually repeats but may differ in a detail not shown here. Identical values can stand only once. Compounds without any hit were thinned out: in the full panel of roughly 83,000, 20% have a hit.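 Each cell line was grown in a 96-well plate and treated with one concentration of compound for 48 hours. Values below 10 were considered active.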 Active and inactive are the calls of the source.

Holding throughout (test): NCI-60 one-dose screen, 48 h (100 = growth as untreated, 0 = no growth, -100 = all killed)
Holding throughout (settings): 10 µM unless noted

In test [1] the test system is SR leukemia.
The subject of test [2] is RPMI-8226 leukemia.
For test [3], the system named is OVCAR-8 ovarian.
Test [4] relates to OVCAR-5 ovarian.
Test [5] deals with OVCAR-4 ovarian.
Test [6] has as its system SK-OV-3 ovarian.
Test [7] deals with IGROV1 ovarian.
The test system of test [8] is OVCAR-3 ovarian.
The test system of test [9] is HS 578T breast.
Test [10] has as its system NCI/ADR-RES ovarian.
For test [11], the system named is T-47D breast.
In test [12] the test system is BT-549 breast.
The subject of test [13] is MDA-MB-435 melanoma.
Test [14] has as its system SW-620 colon.
For test [15], the system named is MCF7 breast.
The test system of test [16] is HCT-116 colon.
The test system of test [17] is HCC-2998 colon.
Test [18] relates to KM12 colon.

Regarding `Oc1ccccc1C=NCC1CCC(CN=Cc2ccccc2O)CC1` (stereo not given), the growth in test [1] is 69.4% (inactive); in [2], 90.9% (inactive); in test [3] it was 79.9% (inactive); in test [4] it was 67.6% (inactive); in test [5] it was 116% (inactive); in [6], 95% (inactive). Moreover, the growth in test [7] was 68.1% (inactive); in [8], 116% (inactive); in [9] it was 114% (inactive); in test [10], 80.4% (inactive); in test [11], 96.9% (inactive); in test [12], 113% (inactive). Also, the growth in test [13] is 104% (inactive); in test [14] it was 47.4% (inactive); in [15], 66% (inactive); in test [16], 52.8% (inactive); in test [17], 101% (inactive); in test [18], 107% (inactive).
`CC(=O)Nc1cc(S(=O)(=O)O)cc2cc(S(=O)(=O)O)c(N=Nc3ccccc3)c(O)c12`: the growth was 98.8% (inactive) and 92.1% (inactive) in test [1]; 104% (inactive) and 96.3% (inactive) in test [2]; 109% (inactive) and 99.5% (inactive) in [3]; 122% (inactive) and 113% (inactive) in test [4]; 109% (inactive) in test [5]; 128% (inactive) and 104% (inactive) in test [6]. The growth in test [7] was 117% (inactive) and 101% (inactive); in test [8] it was 121% (inactive) and 109% (inactive); in test [9] it was 92.9% (inactive) and 103% (inactive); in [10] it was 107% (inactive) and 105% (inactive); in [11], 109% (inactive) and 85.9% (inactive); in [12], 107% (inactive) and 117% (inactive). For the same compound, the growth is 108% (inactive) and 112% (inactive) in test [13]; 104% (inactive) and 102% (inactive) in test [14]; 102% (inactive) and 91.9% (inactive) in test [15]; 93.2% (inactive) and 123% (inactive) in [16]; 99.6% (inactive) and 99.1% (inactive) in test [17]; 107% (inactive) and 106% (inactive) in test [18].
`CC(C)N=c1cc2n(-c3ccc(Cl)cc3)c3ccccc3nc-2cc1Nc1ccc(Cl)cc1`: the growth in [1] was -35.4% (active) and 9.31% (active); in test [2] it was 2.57% (active) and -21.9% (active) and -42.6% (active); in test [3], 15.1% (inactive) and 48.7% (inactive) and 14.1% (inactive); in [4] it was 38.3% (inactive) and 49.6% (inactive) and 11.3% (inactive); in test [5] it was 5.39% (active) and 11.1% (inactive) and 7.85% (active); in test [6] it was 37.6% (inactive) and 52.9% (inactive) and 42.6% (inactive). The growth is 30.2% (inactive) and -9.37% (active) in test [7]; -37.5% (active) and -71.1% (active) and -66.3% (active) in [8]; -13.2% (active) and 13.1% (inactive) in test [9]; 23.2% (inactive) and -2.63% (active) and 39.2% (inactive) in [10]; 38.3% (inactive) and 32.9% (inactive) and 41.5% (inactive) in [11]; 41.2% (inactive) and 11.6% (inactive) and -4.5% (active) in test [12]. In addition, the growth in test [13] is -25.6% (active) and -22.8% (active) and -46.2% (active); in [14], 13.4% (inactive) and 9.23% (active) and 6.7% (active); in [15] it was 11.9% (inactive) and 18.4% (inactive) and 10.5% (inactive); in test [16] it was -54.6% (active) and -63.1% (active) and -82.7% (active); in [17], 16.8% (inactive) and -34.4% (active) and -17.4% (active); in [18], 12.6% (inactive) and 5.23% (active) and -1.86% (active).
In the case of `Cc1ccc(S(=O)(=O)Nc2nc3ccccc3nc2Nc2ccc3nsnc3c2)cc1`, the growth in test [1] was 71.2% (inactive) and 76.1% (inactive); in [2], 27.5% (inactive); in test [3], 43.4% (inactive) and 63.3% (inactive); in test [4] it was 92.1% (inactive) and 87.2% (inactive); in [5] it was 38.9% (inactive) and 30.7% (inactive); in test [6], 30.1% (inactive) and 69.2% (inactive). Further, the growth in test [7] was 66.3% (inactive) and 41.9% (inactive); in test [8] it was 47.8% (inactive) and 35.2% (inactive); in test [9], 11.4% (inactive); in test [10] it was 62.8% (inactive) and 43.2% (inactive); in [11] it was 33.6% (inactive) and 62.8% (inactive); in [12], 37% (inactive) and 51.5% (inactive). Moreover, the growth in test [13] was 36.3% (inactive) and 66.4% (inactive); in [14], 77.5% (inactive) and 61% (inactive); in test [15] it was 50.9% (inactive) and 50.5% (inactive); in test [16] it was 38.4% (inactive) and 42.2% (inactive); in test [17], 42.1% (inactive); in [18] it was 48.7% (inactive) and 44.1% (inactive).
For the compound `Nc1ccc2ccc(N)cc2c1`, the growth in test [1] was 36.8% (inactive); in test [2], 84.6% (inactive); in [3] it was 82% (inactive); in test [4] it was 124% (inactive); in test [5], 40% (inactive); in [6], 91.6% (inactive). Also, the growth was 73.6% (inactive) in test [7]; 25.5% (inactive) in [8]; 104% (inactive) in test [9]; 73.5% (inactive) in [10]; 87.7% (inactive) in test [11]; 87.7% (inactive) in test [12]. Besides, the growth in [13] was -33.6% (active); in test [14], 87.5% (inactive); in test [15] it was 63.5% (inactive); in test [16], 82.6% (inactive); in test [17], 100% (inactive); in test [18], 67.1% (inactive).
